According to publication PMC4552634, “A New Set of Chemical Starting Points with Plasmodium falciparum Transmission-Blocking Potential for Antimalarial Drug Discovery” (PLoS ONE, 2015):
Among all 13,000 compounds or so, about 3,200 (25%) showed an effect of 50% or more. This is one part of the list.

The compounds below were run on P. falciparum stage V gametocytes. Details: 48 h, 5 µM; inhibitor.
Design: BacTiter-Glo ATP luminescence viability of purified stage V gametocytes in 384-well plates, per cent inhibition versus DMSO
For `c1ccc(COc2ccc(C3CCCCC3)cc2)nc1` [TCMDC-131330], the “% Inhibition” value was 8.048%. For `Cc1cccc(C(=O)Nc2ccnc(N(C)C3CCN(CC(C)C)CC3)c2)c1` [TCMDC-135023], the “% Inhibition” value was -10.51%. For `Cc1cc2ccc(/C=C/C(=O)NC3CCC(CCN4CCc5ccc(C#N)cc5CC4)CC3)cc2[nH]1` (stereo not drawn) [TCMDC-139668], the “% Inhibition” value was -29.35%. In the case of `O=C(N[C@@H](Cc1ccccc1)C(=O)NC1CCCc2ccccc21)c1ccc(O)c(-c2cccc(C(F)(F)F)c2)c1` (stereo partly drawn) [TCMDC-140820], the “% Inhibition” value is reported as 23.49%. `Clc1cccc(-c2nc(Nc3ccnc(-c4ccc(CN5CCOCC5)cc4)c3)c3ccccc3n2)c1` [TCMDC-138870] was tested, and the “% Inhibition” value was -2.785%. `CN(C)CCN(C)Cc1ccc(-c2cccc(NC(=O)c3ccc(Cl)cc3)c2)cc1` [TCMDC-132631] was tested, and the “% Inhibition” value was 0.8563%. With `COc1ccc(O)c(C(=O)NCCc2ccc(OC)c(-c3ccc(C(C)(C)C)cc3)c2)c1` [TCMDC-136183] the “% Inhibition” value was 40.96%. `CC(C)CNCc1ccc(-c2cccc(CN(C(=O)NCCc3ccccc3)C3CCN(Cc4ccccc4)CC3)c2)cc1` [TCMDC-140615] was tested, and the “% Inhibition” value was 77.17%. For `Cl.OCCNc1nc(Nc2ccc(Cl)cc2)nc2ccccc12` [TCMDC-125389], the “% Inhibition” value was 1.912%. With `COc1cc(NC(=O)N2CCOC(CCN3CCC(c4ccccc4)CC3)(c3ccc(Cl)c(Cl)c3)C2)cc(OC)c1` (stereo not drawn) [TCMDC-135343] the “% Inhibition” value was -16.83%. In the case of `COc1ccc(NC(=O)NC2CCN(CCCOc3ccnc4cc(Cl)ccc34)C2)cc1OC` (stereo not drawn) [TCMDC-136148], the “% Inhibition” value is reported as -28.4%. In the case of `Cc1ccc(NC(=O)c2ccc(CN3CCCN(CCC(C)C)CC3)cc2)cc1F` [TCMDC-136410], the “% Inhibition” value is reported as -21.57%. `CCOc1ccc(CCC(=O)O)cc1OCC` [TCMDC-124302] was tested, and the “% Inhibition” value was 4.043%. In the case of `COc1cccc(Nc2nc(C)cc(NC3CCCC3)n2)c1` [TCMDC-133464], the “% Inhibition” value is reported as 31.06%. In the case of `Cc1cc(-c2cccc(CNCc3ccc(F)cc3)c2)ccc1S(=O)(=O)NCCN1CCCC1` [TCMDC-132278], the “% Inhibition” value is reported as 105%. `COc1cc(-n2c(CN3CCCC3)nc3cc(-c4ccc(Cl)cc4)sc3c2=O)ccc1OCCN1CCCC1` [TCMDC-135298] was tested, and the “% Inhibition” value was 36.8%. For `COc1cc2nc(N3CC(C)N(C(=O)Cc4ccc(-c5ccccc5)cc4)C(C)C3)nc(N)c2cc1OC` (stereo not drawn) [TCMDC-138153], the “% Inhibition” value was 71.85%. `CO/C(=C\C=C\c1cc2cc(Cl)c(Cl)cc2[nH]1)C(=O)NC1CCN(CCNc2ccccc2)CC1` [TCMDC-139535] was tested, and the “% Inhibition” value was -22.32%. `CCCCN1CCN(c2cc(NS(=O)(=O)c3ccc(C(=O)Nc4ccc(C(F)(F)F)cc4)cc3)ccc2OC)CC1` [TCMDC-141777] was tested, and the “% Inhibition” value was -10.1%. In the case of `CCOc1cc(Cc2cnc(N)nc2N)cc(OC)c1OC` [TCMDC-137664], the “% Inhibition” value is reported as -4.101%. For `O=C(NCCc1ccccc1)N(Cc1ccccc1-c1ccc(CNCCc2ccccc2)cc1)C1CCN(Cc2ccccc2)CC1` [TCMDC-140611], the “% Inhibition” value was 104.9%. In the case of `CC(C)(C)c1ccc(O)c(CNC2CCCCC2)c1` [TCMDC-125856], the “% Inhibition” value is reported as 17.68%. `COc1ccc2c(c1)Nc1ccc(Cl)cc1C2N` (stereo not drawn) [TCMDC-141985] was tested, and the “% Inhibition” value was 106.2%. In the case of `Cc1ccc(Nc2nccc(NCC(O)c3cccc(C)c3)n2)cc1` (stereo not drawn) [TCMDC-136569], the “% Inhibition” value is reported as -32.98%. `O=C(/C=C/c1ccc(Cl)c(Cl)c1)N1CCC(CN2CCC(c3c[nH]c4cnccc34)CC2)CC1` [TCMDC-140135] was tested, and the “% Inhibition” value was 46.53%. In the case of `COc1ccc(NC(=O)c2ccc(-c3cc(NC(=O)c4ccnc(N5CCCC5)c4)ccc3C)s2)cc1N1CCN(C)CC1` [TCMDC-136373], the “% Inhibition” value is reported as 32.31%. `FC(F)(F)c1ccc(CNC2CCN(CC3CCCCC3)CC2)cc1` [TCMDC-141661] was tested, and the “% Inhibition” value was -50.93%. For `COc1ccc(CN(C)CCCc2ccc(NC(=O)c3cccc4c(=O)c5cccc(F)c5[nH]c34)cc2)cc1OC` [TCMDC-131964], the “% Inhibition” value was 81.66%. With `O=C(N[C@H]1CCCC[C@H]1C(=O)O)c1ccccc1` [TCMDC-124293] the “% Inhibition” value was -3.601%. With `CNc1ccc(CNCc2cccc(-c3ccc(-c4nc5ccccc5[nH]4)s3)c2)cc1.O=C(O)C(F)(F)F` [TCMDC-132977] the “% Inhibition” value was -37.37%. With `Cc1ccc(C(C#N)c2ccc3c(C(F)(F)F)cc(C(F)(F)F)nc3n2)cc1` (stereo not drawn) [TCMDC-123762] the “% Inhibition” value was -33.32%. With `CCN(CCCN1CCCCC1)c1cc(C)nc(Nc2cccc(C(F)(F)F)c2C)n1` [TCMDC-132452] the “% Inhibition” value was 62.42%. `COc1ccc(C(=O)N[C@@H](CC(C)C)C(=O)NC2CC[C@@H](C)N(C(=O)Nc3ccc(Cl)cc3)CC2=O)cc1OCCN1CCOCC1` (stereo partly drawn) [TCMDC-134276] was tested, and the “% Inhibition” value was -74.97%. `C=CCOc1ccc(CNC2CCN(Cc3ccccc3)CC2)cc1Br` [TCMDC-125268] was tested, and the “% Inhibition” value was 13.93%. With `Cc1ccc(/C=C/C(=O)NCCCCCN2CCC(c3c[nH]c4ccccc34)CC2)cc1` [TCMDC-139236] the “% Inhibition” value was 53.65%. `CCCCCCCCCCN1C(=O)C2C(CCCCNC(C)=O)NC3(C(=O)N(Cc4ccc(C(C)(C)C)cc4)c4ccccc43)C2C1=O` (stereo not drawn) [TCMDC-139772] was tested, and the “% Inhibition” value was 47.42%.
